PubChem BioAssay (NCATS)
Records with an inconclusive call do not appear. The source made the active and inactive calls. Calls come from the whole dose curve; as a rule, active = well fitted inhibition curve with a large enough effect; inconclusive = small, poorly fitted or top-dose-only effect; inactive = flat fitted curve, though single readings scatter.

Columns and labels:
Experiment in all cases: qHTS profiling for inhibitors of Plasmodium falciparum proliferation (AID 504749); note: nearly all actives have a fitted effect of over 60% in size
Conditions in all cases: P. falciparum in erythrocytes, SYBR Green DNA, 72 h; series mostly up to 28.7 µM
CP268 = tested on: CP268
In short: (§1)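 Infected RBCs, 0.3% parasitemia/2.5% Hct final; cpd 72 h, 37 C, 5% CO2; lysis buffer with saponin/triton/SYBR Green I, o/n RT dark; FI 485/535; norm. to artemisinin (0.29 uM) and DMSO.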

CP269 = tested on: CP269
In short: as §1

CP286 = tested on: CP286
In short: as §1

CP291 = tested on: CP291
In short: as §1

CP297 = tested on: CP297
In short: as §1

CP305 = tested on: CP305
In short: as §1

CP315 = tested on: CP315
In short: as §1

CP325 = tested on: CP325
In short: as §1

CP329 = tested on: CP329
In short: as §1

CP335 = tested on: CP335
In short: as §1

DFO2036 = tested on: DFO2036
In short: as §1

DIV14 = tested on: DIV14
In short: as §1

DIV17 = tested on: DIV17
In short: as §1

DIV30 = tested on: DIV30
In short: as §1

Dd2 = tested on: Dd2
In short: as §1

ECU = tested on: ECU
In short: as §1

FAB9 = tested on: FAB9
In short: as §1

GB4 = tested on: GB4
In short: as §1

HB3 = tested on: HB3
In short: as §1

ICS = tested on: ICS
In short: as §1

Measured: Potency

Cc1c(F)c(N2CCNC(C)C2)cc2c1c(=O)c(C(=O)O)cn2C1CC1 (stereo not given)
inactive: all assays above

COC(=O)[C@@H]1CC2=CC(=O)CC[C@]2(C)[C@@]23O[C@@H]2C[C@@]2(C)[C@@H](CC[C@@]24CCC(=O)O4)[C@H]13
inactive: all assays above

O=C1CCC(c2ccc(-n3ccnc3)cc2)=NN1
inactive: all assays above

CCCn1c(=O)[nH]c(=O)c2[nH]cnc21
inactive: all assays above

CC(=O)Oc1ccc(C(=C2CCCCC2)c2ccc(OC(C)=O)cc2)cc1
inactive: all assays above

O=C(O)CNC(=O)c1ccccc1
inactive: all assays above

O=C(Nc1ccc(Cl)c(Cl)c1)C1CC1
inactive: all assays above

O=C(COc1ccc(Cl)cc1)N1CCN(Cc2ccc3c(c2)OCO3)CC1
inactive: all assays above

C[C@]12CCC(=O)C=C1CC[C@H]1[C@@H]3CC[C@](O)(C(=O)CO)[C@@]3(C)C[C@H](O)[C@@]12F
inactive: all assays above

COc1cc(C(=S)N2CCOCC2)cc(OC)c1OC
inactive: all assays above

Nc1ccc(/C=C/c2ccc(N)cc2S(=O)(=O)O)c(S(=O)(=O)O)c1
inactive: all assays above
